# High-throughput results (PubChem BioAssay)
# DAX1 inh-1 = inhibitors of DAX1 repression of SF-1 activated StAR promoter | HEK293T StAR-luciferase reporter, SF-1/DAX-1 repression relief | inhibition, % at 6.8 µM | 1.1% of 370,000 active | AID 652010;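 active = inhibition above the mean over all tested compounds plus 3 SD, cut at about 3.6% in these data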;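 also: higher inhibition means more luminescence from relief of DAX-1 repression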
# hcDAF-12 act = activators of H. contortus DAF-12 nuclear receptor. activation, % at 6.8 µM. 1.4% of 370,000 active. AID 652067. HEK293 hcDAF-12 lit1-tk-luc reporter, luminescence; 0% DMSO, 100% Δ7-dafachronic acid;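 active = activation above the mean of all tested compounds plus 3 SD, cut at about 5.5% in these data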
# ssDAF12 agonist = activates DAF-12 receptor from parasite S. stercoralis. activation, % at 6.8 µM. HEK293 ssDAF-12/GRIP1 lit1-tk-luc reporter, luminescence; % of 3 µM dafachronic acid response. AID 652126. 1% of 370,000 active;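 active = activation above the mean over all tested compounds plus 3 SD, cut at about 0.9% in these data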
# GAA850 FXN act = frataxin GAA850 promoter activation. HEK293 lucGAA850 FXN promoter luciferase reporter, 24 h; percent of 10 µM SAHA response. activation, % at 6 µM. 0.56% of 360,000 active;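 active = activation above the average of all compounds screened plus 3 SD, cutoff fixed separately per campaign, cut at about 7.5% in these data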
# DAX1 inh-2 = NR0B1 (DAX1) inhibition; P51843; HEK293 Gal4-DAX1 luciferase reporter, luminescence; inhibition, % at 6.75 µM; 0.99% of 340,000 active; AID 504766;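 active = inhibition above the mean over all tested compounds plus 3 SD, cut at about 4.2% in these data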;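 also: inhibition shows as a rise in luminescence from relieved DAX1 repression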
# Target sequence (P51843 207-470 limits assumed): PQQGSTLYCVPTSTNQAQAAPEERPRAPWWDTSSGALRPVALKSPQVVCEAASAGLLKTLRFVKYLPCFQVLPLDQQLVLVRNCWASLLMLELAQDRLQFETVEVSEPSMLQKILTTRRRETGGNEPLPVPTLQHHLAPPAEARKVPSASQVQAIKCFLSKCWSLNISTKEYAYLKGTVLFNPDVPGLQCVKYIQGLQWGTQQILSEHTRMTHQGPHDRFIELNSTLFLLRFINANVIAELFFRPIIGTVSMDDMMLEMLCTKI
# hgDAF-12 ag = agonists of H. glycines DAF-12 nuclear receptor | AID 687014 | HEK293 GAL4-hgDAF12 UAS-luciferase reporter, agonist luminescence; normalized to butyrate control | activation, % at 6.8 µM | 1.8% of 370,000 active;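 active = activation above a cutoff set at the mean of all screened compounds plus 3 SD, cut at about 10% in these data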
# Hits are given with their value; i = inactive; nt = not tested or not shown; ! = repeats disagree. In the library only some 4.5% were active in any assay of this set; here they are far more common.
SMILES,DAX1 inh-1,hcDAF-12 act,ssDAF12 agonist,GAA850 FXN act,DAX1 inh-2,hgDAF-12 ag
O=C(Nc1ccccc1Cl)C1CC(=O)N(c2ccccc2)C1 (stereo unspecified),i,i,1.3,i,nt,i
COCCNC(=O)/C(C#N)=C/c1cc(C(C)C)c(OC)cc1C,i,i,i,i,i,i
COc1cccc(NC(=O)C2CCCN2C(=O)Nc2ccc(Cl)cc2)c1 (stereo unspecified),i,i,i,nt,nt,i
Cc1ccc(OCC(=O)N2CCCCCCC2)cc1C,i,i,i,i,i,i
O=C(O/N=C1/CCCc2occc21)c1ccc(Cl)cc1Cl,i,i,i,i,6.8,i
CCCCC(=O)N[C@H]1CC[C@@]23CCCN2C(=O)CCC[C@H]3[C@H]1C,nt,i,i,nt,nt,i
COc1ccc(N2CSC(=S)N(c3ccc(OC)cc3)C2)cc1,i,i,i,i,i,i
C#CCSc1nnc(-c2ccc(O)cc2)o1,i,i,i,i,i,11.1
CCCCN(C(=O)CCN1C(=O)C2CC=CCC2C1=O)c1c(N)n(CCCC)c(=O)[nH]c1=O (stereo unspecified),i,i,i,i,4.3,i
CSc1ccc(/C=C(/NC(=O)c2ccc(C)cc2)C(=O)Nc2cccc(F)c2)cc1,i,6.3,i,i,i,i
COc1ccccc1N/N=C1\COC(C)(C)CC1=O,i,i,i,i,4.8,i
CC(=O)n1cc(Nc2ccccc2C(=O)O)c2ccccc21,i,i,0.9,i,i,i
Cc1cccc(-c2nc(-c3ccncc3)no2)c1,i,i,i,i,5.3,11
Cc1cnc(C(=O)OC(C)C(=O)NCc2ccccc2)cn1 (stereo unspecified),i,i,i,i,i,i
CCC1(CC)NC(=O)N(CC(=O)N2CCc3ccccc32)C1=O,i,i,i,i,i,i
O=C(O)c1ccccc1C(=O)c1ccc(Sc2ccc(Cl)cc2)c([N+](=O)[O-])c1,i,i,i,i,8.1,i
COc1cccc(CNS(=O)(=O)c2cc3c(cc2Br)CC(C)N3C(C)=O)c1 (stereo unspecified),i,i,i,nt,nt,i
CCCOc1ccc(C(=O)Nc2ccccc2[N+](=O)[O-])cc1,i,i,i,i,i,13
COCC(=O)N(Cc1ccccc1)c1ccccc1C(=O)Nc1cc(OC)ccc1OC,i,i,i,nt,nt,i
c1ccc(-c2noc(C34CC5CC(CC(C5)C3)C4)n2)nc1,i,6.3,0.9,i,i,i
O=C(CNC(=O)c1ccco1)Nc1ccc(N2CCCCCC2)cc1,i,i,i,i,4.7,i
COc1ccc(CCNC(=O)COC(=O)C23CC4CC(CC(Br)(C4)C2)C3)cc1,i,i,i,i,i,i
CSc1nc(O)c(C(c2cccc([N+](=O)[O-])c2)c2c(O)nc(SC)[nH]c2=O)c(=O)[nH]1,i,6.0,i,i,i,i
CN(C1CCCCC1)S(=O)(=O)c1ccc2c(c1)c(=O)c(C(=O)NCCCN1CCCC1)cn2C,i,i,i,i,4.9,i
CC1CC(C)CN(C(=O)c2cccc(N3C(=O)c4ccccc4C3=O)c2)C1 (stereo unspecified),4.3,i,i,i,i,i
SMILES,DAX1 inh-1,hcDAF-12 act,ssDAF12 agonist,GAA850 FXN act,DAX1 inh-2,hgDAF-12 ag
O=C(/C=C/c1ccc(F)cc1)c1ccc(N2CCOCC2)cc1,i,i,i,i,i,i
O=C1SC(c2ccccc2)=C/C1=C\N1CCCCC1,i,6.1,i,i,i,i
O=C(NC(=S)N1CCc2ccccc21)C1CCC1,i,5.7,i,i,i,i
CC(=O)Nc1ccc2c(c1)Cc1c(F)cccc1-2,4.3,i,i,i,i,11
CCCCCN(C(=O)CCC(=O)OCc1cccc(F)c1)c1c(N)n(CCCC)c(=O)[nH]c1=O,i,i,i,i,i,i
CN1CCCCC1(C)C(=O)NCc1cc(Cl)ccc1F (stereo unspecified),i,i,i,i,nt,i
COc1ccccc1N/C=C/c1onc(C)c1[N+](=O)[O-],i,i,i,i,i,i
